SENP8 block-1 = SENP8 (human) protease inhibition; Q96LD8; recombinant SENP8, Nedd8 substrate fluorescence; inhibition, % at 20 µM; hit rate 0.64% among 360,000; AID 602440; in the data active = inhibition mostly above about 40%, no sharp cut-off; inactive = mostly below about 27%
Platelet DG rel = modulates dense granule release in human platelets | inhibition, %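 (compounds screened at 7.5 µM in platelet-rich plasma)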 | human platelet-rich plasma, SFLLRN dense granule ATP release, luminescence | AID 1663 | hit rate 0.22% among 300,000;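 active = mean replicate score, as percent of positive control, at or above 50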
SENP6 block = inhibitors of human SENP6 protease. Q9GZR1. hit rate 1.8% among 330,000. Recombinant SENP6 catalytic domain, aminoluciferin luminescence. inhibition, % at 10 µM;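 active = inhibition above about 50% at the single tested dose, limit read from the data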;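 note: plate controls were DMSO wells with enzyme for no effect and DMSO wells lacking enzyme for full effect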
SENP8 block-2 = SENP8 protease inhibition; Q96LD8; purified SENP8, Z-RLRGG-aminoluciferin cleavage, luminescence; inhibition, % at 10 µM; hit rate 1.2% among 330,000; AID 2540; in the data active = inhibition above about 50%
SENP7 inh = blocks the human protease SENP7 | inhibition, % at 5 µM | Q9BQF6 | hit rate 1.5% among 330,000 | recombinant SENP7, Z-RLRGG-aminoluciferin luminescence, 40 min | AID 434973;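 active = inhibition above about 50% at the single test dose, limit read from the data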;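 note: plate controls were DMSO with enzyme for no effect and no enzyme buffer wells for full effect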
Target sequence (Q9BQF6 706-1050 limits assumed): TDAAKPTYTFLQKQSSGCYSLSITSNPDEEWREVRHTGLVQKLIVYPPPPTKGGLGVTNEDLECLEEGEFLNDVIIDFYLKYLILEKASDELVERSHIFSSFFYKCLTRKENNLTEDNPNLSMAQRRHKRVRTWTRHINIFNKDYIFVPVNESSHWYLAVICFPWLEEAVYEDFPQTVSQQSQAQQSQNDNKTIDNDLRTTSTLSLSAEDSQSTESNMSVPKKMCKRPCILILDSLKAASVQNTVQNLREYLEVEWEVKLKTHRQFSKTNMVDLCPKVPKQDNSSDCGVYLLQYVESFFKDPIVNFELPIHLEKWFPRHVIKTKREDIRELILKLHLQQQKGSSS
* = called active by the depositor; . = no result shown. Sampled rows, rich in hits. Any-hit rate of the full collection: about 2.4%.

SMILES | SENP8 block-1 | Platelet DG rel | SENP6 block | SENP8 block-2 | SENP7 inh
Cc1ccccc1-c1nnc(-c2cccs2)o1 | -145 | 11 | 82* | 55* | 55*
COc1cc(/C=C2/C(=O)NN(c3ccc(C)c(Cl)c3)C2=O)cc([N+](=O)[O-])c1O | 50* | 3 | 1 | 3 | 4
CN1C(=O)/C(=C/c2cn(CC(=O)N3CCCCC3)c3ccccc23)c2ccccc21 | . | 54* | 3 | -5 | -1
O=C1NC(=O)C(c2ccccc2)(C2CCCC2)N1 (stereo not given) | 20 | . | . | . | .
O=C(NCCNc1ccc2ccccc2c1)c1cccn2c(=O)c3sccc3nc12 | . | -3 | 56* | 23 | 23
Cc1cc(Br)ccc1OCCCCN1CCCCC1 | 26 | -10 | -5 | 1 | 5
COc1cc(C(=O)NC2CC(C)(C)CC(C)(C)C2)ccc1OC1CCN(C(C)=O)CC1 | 11 | -5 | 8 | -1 | 1
Cc1cc2ccccn2c1C(=O)c1ccc(N/N=C/c2ccc(C(=O)O)cc2)c([N+](=O)[O-])c1 | 66* | . | . | . | .
O=C(NCc1ccccc1)C1C(c2ccc3c(c2)OCO3)=Nc2ccccc2N1C(=O)c1cccc2ccccc12 (stereo not given) | -61 | . | . | . | .
CCN1C(=O)/C(=C2\C=Cc3ccccc3N2CC)SC1=S | 46* | 15 | -19 | 0 | 9
COc1ccc(/C=C2\N=C(c3ccccc3Cl)NC2=O)cc1 | -38 | 2 | . | . | .
c1ccc(-c2nnc(-c3ccco3)o2)cc1 | -78 | 0 | 47 | 16 | 44
OC[C@@H]1CC[C@@H](Cc2ccc(-c3ccccc3)cc2)O1 | 18 | . | . | . | 63*
COCCn1c(/C=C/c2ccccc2)nc2ccccc21 | -480 | 11 | -7 | 37 | 65*
O=[N+]([O-])c1cc(C(F)(F)F)ccc1N1CCN(S(=O)(=O)c2ccc3ccccc3c2)CC1 | 40* | 2 | -10 | -2 | 0
CC(=O)N(\C=C/C=C/C=C1\Sc2ccccc2C1=O)c1ccccc1 | -16 | 3 | 21 | 1 | 12
O=C(N/N=C/C(Br)=C\c1ccccc1)c1ccco1 | 13 | 6 | 11 | 2 | 0
COc1ccc(-c2nc(C#N)c(NCc3ccc(C)cc3)o2)cc1OC | -473 | 7 | -24 | -3 | 0
Cn1cccc1/C=C1\SC(=Nc2cccc(O)c2)NC1=O | 14 | 9 | 78* | 54* | 52*
CCOc1ccc(OCCSc2nc3ccccc3[nH]2)cc1 | 10 | 6 | -41 | -6 | 3
C/C(=N\NC(=O)c1cc(Cl)ccc1O)c1ccc(Br)s1 | -168 | -18 | 79* | 74* | 49
CCOC(=O)CN1C(=O)S/C(=C/c2ccc(N3CCCCC3)o2)C1=O | 22 | 1 | -7 | 4 | 1
C=C(C)Cn1c(N2CCN(c3ccc(OC)cc3)CC2)nc2c1c(=O)n(C)c(=O)n2C | 15 | 14 | 10 | 2 | -3
COc1ccc(CC(=O)Nc2ccc(-c3noc(-c4cccc(OC)c4)n3)cc2)cc1 | 11 | 3 | -8 | -6 | -10
CN1/C(=C/c2cc[n+](C)c3ccccc23)C=Cc2ccccc21 | 58* | . | . | . | .
SMILES | SENP8 block-1 | Platelet DG rel | SENP6 block | SENP8 block-2 | SENP7 inh
CN(C)c1ccc(N=Nc2ccccc2C(=O)OCC(=O)N2CCCCCC2)cc1 | 57* | 0 | 7 | -6 | -2
CC(/C=C1\SC(=S)N(NC(=O)c2ccc(C)cc2)C1=O)=C\c1ccccc1 | 40* | 0 | -4 | -2 | -1
CCOC(=O)c1nc2sc3c(c2c(=O)[nH]1)CCCC3 | -388 | 60* | -18 | 1 | 3
CC1CCN(c2nc3ccc(C(=O)O)cc3s2)CC1 | 21 | -2 | 97* | 97* | 96*
C[C@@H]1Cc2c(O)c(O)cc(O)c2C(=O)O1 | 44* | -1 | -2 | 3 | 1
COc1ccc(/C=C2/C(=O)N(c3nc4ccccc4s3)N=C2CSc2ccc(Cl)cc2)cc1 | 40* | 18 | 1 | 2 | 4
CC(=O)c1sc(Nc2nc3cc4c(cc3s2)OCO4)nc1C | -414 | 5 | . | . | .
CC(C)c1cc2c(c(O)c1O)[C@@]13CCCC(C)(C)C1CC2OC3=O (stereo not given in full) | 1 | -9 | 3 | -5 | 5
COc1ccc(C(CC(=O)Nc2ccccn2)N2Cc3ccccc3C2=O)cc1OC (stereo not given) | 16 | 4 | 25 | 8 | 5
O=C(Nc1ccc(N=Nc2ccccc2)cc1)c1ccccc1Cl | 51* | -15 | -2 | -23 | 2
